The values that follow come from PubChem BioAssay AID602144 (Vanderbilt Specialized Chemistry Center, 2011).

Values without a mark were called inactive. The source made the active and inactive calls. No stated cut-off is given here; in the data, active means remaining activity below about 50%; inactive means the rest.

For this assay, the target named is Phospholipase D1 (Homo sapiens) (UniProt Q13393). The assay can be described thus: cellular phospholipase D1 activity inhibition – Calu-1 cells, single concentration (AID 602144).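 Further: tested at 200 nM.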 The following applies: cellular PLD1 activity, active compounds read low.
Chain of Phospholipase D1 (Homo sapiens) (Q13393 whole entry, looked up): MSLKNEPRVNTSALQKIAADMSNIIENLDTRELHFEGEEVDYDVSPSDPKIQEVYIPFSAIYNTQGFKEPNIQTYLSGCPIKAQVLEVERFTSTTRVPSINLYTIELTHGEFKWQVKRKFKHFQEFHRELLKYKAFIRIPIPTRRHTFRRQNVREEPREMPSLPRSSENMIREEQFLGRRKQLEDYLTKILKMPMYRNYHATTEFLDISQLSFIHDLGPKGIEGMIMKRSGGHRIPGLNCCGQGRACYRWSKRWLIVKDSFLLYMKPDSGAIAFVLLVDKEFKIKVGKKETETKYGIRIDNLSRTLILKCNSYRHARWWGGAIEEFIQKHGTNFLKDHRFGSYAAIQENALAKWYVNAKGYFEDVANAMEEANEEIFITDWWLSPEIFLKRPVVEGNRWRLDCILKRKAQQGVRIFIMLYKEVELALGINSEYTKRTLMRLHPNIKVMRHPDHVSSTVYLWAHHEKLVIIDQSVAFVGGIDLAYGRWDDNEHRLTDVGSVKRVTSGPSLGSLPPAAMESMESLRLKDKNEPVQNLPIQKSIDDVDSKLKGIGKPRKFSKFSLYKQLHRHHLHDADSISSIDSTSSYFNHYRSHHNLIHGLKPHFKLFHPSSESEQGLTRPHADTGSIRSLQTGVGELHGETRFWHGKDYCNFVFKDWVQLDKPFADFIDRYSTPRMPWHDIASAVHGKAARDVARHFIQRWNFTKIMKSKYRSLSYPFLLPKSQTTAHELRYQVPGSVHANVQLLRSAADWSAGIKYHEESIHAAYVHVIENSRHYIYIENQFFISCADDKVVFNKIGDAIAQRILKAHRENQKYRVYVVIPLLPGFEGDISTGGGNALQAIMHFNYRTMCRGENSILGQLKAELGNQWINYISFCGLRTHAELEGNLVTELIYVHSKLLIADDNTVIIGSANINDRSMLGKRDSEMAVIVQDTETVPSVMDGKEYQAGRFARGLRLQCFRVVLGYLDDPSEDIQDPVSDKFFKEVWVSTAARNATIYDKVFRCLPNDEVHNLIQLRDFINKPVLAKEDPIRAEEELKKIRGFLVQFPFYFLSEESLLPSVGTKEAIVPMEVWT
Chain of Phospholipase D1 (Homo sapiens) (Q13393 whole entry, looked up): as above
On to `C[C@@H](CN1CCC(n2c(=O)[nH]c3ccccc32)CC1)NC(=O)C1C[C@H]1c1ccccc1` (some centres undefined), for which the remaining activity was 25.5% (active).

For the compound `CCOC(=O)CNC(=O)NCCN1CCC(n2c(=O)[nH]c3ccccc32)CC1`, the remaining activity was 136%.

As for `CN1CCC2(CCN(CCNC(=O)c3ccc4ccccc4c3)CC2)C1=O`, the remaining activity was 120%.

Regarding `O=C(NCCN1CCC(n2c(=O)[nH]c3ccccc32)CC1)c1cccc(Cl)n1`, the remaining activity was 37.8% (active).

Broadly, the remaining activity is the signal under treatment as a percentage of the control signal.
